From PubChem BioAssay AID1159580 (chemical genetic matrix, 2015)
In all, about 5,500 compounds went through this assay and about 2,000 (36%) were called active. Not shown: some 18% with an inconclusive outcome. No stated cut-off is given here; in the data, active means normalized growth mostly below about 0.91 (no sharp cut-off); inconclusive means no clear call, values can overlap the other calls; inactive means mostly above about 0.92. The list shows a part of the results.

Test: chemical genetic growth profiling, strain panel (AID 1159580);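 further: tested at 20 µM; growth read once vehicle control cultures reached saturation at 30 °C; 1 = growth at the plate median or of vehicle wells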
Conditions: growth OD

Measured: normalized growth

O=c1[nH]cnc2c1ncn2C1O[C@H](CO)[C@@H](O)[C@H]1O (some centres undefined)
inactive: S. cerevisiae deletion strains, locus YJR075W, strain HOC1, stronger effect = lower value 1.01 | S. cerevisiae deletion strains, locus YKL009W, strain mrt4, stronger effect = lower value 0.979 | S. cerevisiae deletion strains, locus YKL068W, stronger effect = lower value 1.01 | S. cerevisiae deletion strains, locus YKL085W, strain MDH1 (second series), stronger effect = lower value 0.998 | S. cerevisiae deletion strains, locus YKL085W, strain MDH1, stronger effect = lower value 0.998 | S. cerevisiae deletion strains, locus YKL160W, strain elf1, stronger effect = lower value 0.986 | S. cerevisiae deletion strains, locus YKL190W, strain CNB1, stronger effect = lower value 1 | S. cerevisiae deletion strains, locus YKR001C, strain vps1, stronger effect = lower value 1.06 | S. cerevisiae deletion strains, locus YKR026C, strain gcn3, stronger effect = lower value 0.984 | S. cerevisiae deletion strains, locus YKR091W, strain srl3, stronger effect = lower value 0.986 | S. cerevisiae deletion strains, locus YLL001W, strain dnm1, stronger effect = lower value 1.01 | S. cerevisiae deletion strains, locus YLL026W, stronger effect = lower value 0.993 | S. cerevisiae deletion strains, locus YLL041C, strain sdh2, stronger effect = lower value 1 | S. cerevisiae deletion strains, locus YLR027C, strain aat2, stronger effect = lower value 0.994 | S. cerevisiae deletion strains, locus YLR039C, strain RIC1, stronger effect = lower value 1.04 | S. cerevisiae deletion strains, locus YLR058C, strain SHM2, stronger effect = lower value 0.999 | S. cerevisiae deletion strains, locus YLR102C, strain apc9, stronger effect = lower value 1.04 | S. cerevisiae deletion strains, locus YLR113W, strain HOG1, stronger effect = lower value 0.978 | S. cerevisiae deletion strains, locus YLR221C, strain rsa3, stronger effect = lower value 0.96 | S. cerevisiae deletion strains, locus YLR258W, strain gsy2, stronger effect = lower value 0.99 | S. cerevisiae deletion strains, locus YLR262C, strain YPT6 (second series), stronger effect = lower value 1.02 | S. cerevisiae deletion strains, locus YLR262C, strain YPT6, stronger effect = lower value 1.05 | S. cerevisiae deletion strains, locus YLR268W, strain sec22, stronger effect = lower value 1.05 | S. cerevisiae deletion strains, locus YLR320W, strain mms22, stronger effect = lower value 0.959 | S. cerevisiae deletion strains, locus YLR330W, strain CHS5, stronger effect = lower value 1.01 | S. cerevisiae deletion strains, locus YLR342W, strain FKS1 (second series), stronger effect = lower value 0.996 | S. cerevisiae deletion strains, locus YLR342W, strain FKS1, stronger effect = lower value 0.989 | S. cerevisiae deletion strains, locus YLR357W, strain rsc2, stronger effect = lower value 0.971 | S. cerevisiae deletion strains, locus YLR370C, strain arc18, stronger effect = lower value 0.991 | S. cerevisiae deletion strains, locus YLR371W, strain rom2, stronger effect = lower value 1.01 | S. cerevisiae deletion strains, locus YLR384C, strain iki3, stronger effect = lower value 0.969 | S. cerevisiae deletion strains, locus YLR418C, strain cdc73, stronger effect = lower value 1.01 | S. cerevisiae deletion strains, locus YML016C, strain PPZ1, stronger effect = lower value 1 | S. cerevisiae deletion strains, locus YML032C, strain rad52, stronger effect = lower value 1.01 | S. cerevisiae deletion strains, locus YML120C, strain ndi1, stronger effect = lower value 1.01 | S. cerevisiae deletion strains, locus YML124C, strain tub3, stronger effect = lower value 1.02 | S. cerevisiae deletion strains, locus YMR058W, strain fet3, stronger effect = lower value 0.992 | S. cerevisiae deletion strains, locus YMR078C, strain ctf18, stronger effect = lower value 1.06 | S. cerevisiae deletion strains, locus YMR125W, strain sto1, stronger effect = lower value 1.01 | S. cerevisiae deletion strains, locus YMR129W, stronger effect = lower value 0.997 | S. cerevisiae deletion strains, locus YMR205C, strain PFK2, stronger effect = lower value 0.984 | S. cerevisiae deletion strains, locus YMR223W, strain ubp8, stronger effect = lower value 1.01 | S. cerevisiae deletion strains, locus YMR231W, strain pep5, stronger effect = lower value 0.977 | S. cerevisiae deletion strains, locus YMR263W, strain SAP30, stronger effect = lower value 1 | S. cerevisiae deletion strains, locus YMR307W, strain GAS1, stronger effect = lower value 1.01 | S. cerevisiae deletion strains, locus YNL067W, strain RPL9B, stronger effect = lower value 1.01 | S. cerevisiae deletion strains, locus YNL071W, strain lat1, stronger effect = lower value 1 | S. cerevisiae deletion strains, locus YNL153C, strain GIM3, stronger effect = lower value 0.99 | S. cerevisiae deletion strains, locus YNL183C, strain NPR1, stronger effect = lower value 0.908 | S. cerevisiae deletion strains, locus YNL209W, strain ssb2, stronger effect = lower value 0.995 | S. cerevisiae deletion strains, locus YNL233W, strain BNI4, stronger effect = lower value 1.02 | S. cerevisiae deletion strains, locus YNL248C, strain rpa49, stronger effect = lower value 0.902 | S. cerevisiae deletion strains, locus YNL250W, strain rad50, stronger effect = lower value 1.03 | S. cerevisiae deletion strains, locus YNL271C, strain bni1, stronger effect = lower value 1.04 | S. cerevisiae deletion strains, locus YNL298W, strain CLA4, stronger effect = lower value 1.03 | S. cerevisiae deletion strains, locus YNL307C, strain MCK1, stronger effect = lower value 1.05 | S. cerevisiae deletion strains, locus YNL322C, strain KRE1 (second series), stronger effect = lower value 0.985 | S. cerevisiae deletion strains, locus YNR049C, strain mso1, stronger effect = lower value 0.978 | S. cerevisiae deletion strains, locus YNR052C, strain pop2, stronger effect = lower value 1.02 | S. cerevisiae deletion strains, locus YOL012C, strain htz1 1.16 | S. cerevisiae deletion strains, locus YOL147C, strain pex11, stronger effect = lower value 1.04 | S. cerevisiae deletion strains, locus YOR001W, strain rrp6, stronger effect = lower value 0.994 | S. cerevisiae deletion strains, locus YOR061W, strain CKA2, stronger effect = lower value 1.01 | S. cerevisiae deletion strains, locus YOR069W, strain VPS5, stronger effect = lower value 1 | S. cerevisiae deletion strains, locus YOR070C, strain gyp1, stronger effect = lower value 0.991 | S. cerevisiae deletion strains, locus YOR080W, strain dia2, stronger effect = lower value 0.99 | S. cerevisiae deletion strains, locus YOR083W, strain WHI5, stronger effect = lower value 0.998 | S. cerevisiae deletion strains, locus YOR106W, strain vam3, stronger effect = lower value 1.01 | S. cerevisiae deletion strains, locus YOR136W, strain idh2, stronger effect = lower value 1.02 | S. cerevisiae deletion strains, locus YOR144C, strain elg1, stronger effect = lower value 1.03 | S. cerevisiae deletion strains, locus YOR184W, strain ser1, stronger effect = lower value 1.05 | S. cerevisiae deletion strains, locus YOR231W, strain MKK1, stronger effect = lower value 0.982 | S. cerevisiae deletion strains, locus YOR265W, strain rbl2, stronger effect = lower value 0.984 | S. cerevisiae deletion strains, locus YOR270C, strain vph1, stronger effect = lower value 0.987 | S. cerevisiae deletion strains, locus YOR290C, strain snf2, stronger effect = lower value 1 | S. cerevisiae deletion strains, locus YOR316C, strain cot1, stronger effect = lower value 1.04 | S. cerevisiae deletion strains, locus YPL051W, strain arl3, stronger effect = lower value 0.977 | S. cerevisiae deletion strains, locus YPL055C, strain LGE1, stronger effect = lower value 1.03 | S. cerevisiae deletion strains, locus YPL078C, strain atp4, stronger effect = lower value 1 | S. cerevisiae deletion strains, locus YPL106C, strain sse1, stronger effect = lower value 1.02 | S. cerevisiae deletion strains, locus YPL240C, strain hsp82, stronger effect = lower value 0.984 | S. cerevisiae deletion strains, locus YPL241C, strain CIN2, stronger effect = lower value 1 | S. cerevisiae deletion strains, locus YPL256C, strain CLN2, stronger effect = lower value 0.965 | S. cerevisiae deletion strains, locus YPR119W, strain clb2, stronger effect = lower value 1.06 | S. cerevisiae deletion strains, locus YPR141C, strain kar3, stronger effect = lower value 1.03 | S. cerevisiae deletion strains, locus YPR163C, strain tif3, stronger effect = lower value 1.02 | S. cerevisiae deletion strains, locus YPR167C, strain met16, stronger effect = lower value 1.02 | S. cerevisiae deletion strains, strain wtn01, stronger effect = lower value 1.04 | S. cerevisiae strains, strain wild type, stronger effect = lower value 1.01
